High-throughput results as filed in PubChem BioAssay.
This is a sample that favours compounds with a hit; in the whole collection about 21% have one here.
SARS PLP yeast: qHTS of Yeast-based Assay for SARS-CoV PLP | S. cerevisiae expressing SARS-CoV PLpro, growth rescue | Potency, µM (highest dose often 32.9 µM), for the others: at the highest dose activity, positive = growth rescue, most hits filed as activators | 0.19% of 330,000 active | AID 485353, 2010; calls by dose curve; note: potency is the fitted concentration of half-maximal effect; 0% is about no effect; nearly all actives have a fitted effect of over 55% in size
Pf growth 48h: Primary qHTS for delayed death inhibitors of the malarial parasite plastid, 48 hour incubation. AID 504832, 2011. 5.9% of 310,000 active. P. falciparum luciferase growth in erythrocytes, 48 h. Potency, µM (titrated, usually from 28.7 µM), inactives show top-dose activity change, negative = inhibition, usual class: inhibitors; note: potency is the fitted concentration of half-maximal effect; % is set by controls: 0 for no effect and ±100 for the full control effect
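Luciferase-expressing parasites in RBCs, 2% Hct / 0.1% parasitemia final; RPMI 1640 + 0.5% Albumax; 37 C, 5% CO2, one generation; luminescence read-out, lower signal = inhibition.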
NS1 function inh: qHTS Assay for Inhibitors of Influenza NS1 Protein Function; Potency, µM (highest dose often 46.1 µM), inactives show top-dose activity, positive = more growth; 0.4% of 270,000 active; calls by dose curve; note: potency is the fitted concentration of half-maximal effect; actives are rising curves; nearly all actives have a fitted effect of over 50% in size
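Recovery from NS1-induced slow growth read by OD600 in budding yeast switched to galactose assay medium (pH 6.0, -URA) at 1:100 dilution. Compound 23 nl per well; the matching strain lacking NS1 serves as control.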
Shiga toxin inh: A qHTS for Small Molecule Inhibitors of Shiga Toxin; Vero cells, Shiga toxin protein synthesis inhibition reporter; inhibition, % at 38.7 µM; 9.2% of 290,000 active; AID 2315, 2010; in the data active = inhibition mostly above about 28%, no sharp cut-off; inactive = mostly below about 43%; note: 0% is about no effect
Pf growth 96h: Primary qHTS for delayed death inhibitors of the malarial parasite plastid, 96 hour incubation; P. falciparum luciferase reporter growth, 96 h; Potency, µM (highest dose often 28.7 µM), inactives show at the highest dose activity change, negative = inhibition, hits mostly inhibitors; 6.9% of 320,000 active; AID 504834, 2011; note: potency is the fitted concentration of half-maximal effect; % is set by controls: 0 for no effect and ±100 for the full control effect
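Two-generation exposure (96 h) targets delayed-death phenotype. Reporter parasites carrying integrated firefly luciferase, in red cells at 2% hematocrit and 0.05% parasitemia final, kept at 37 C, 5% CO2; luminescence loss indicates inhibition.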
Cycloheximide cs: Cycloheximide Counterscreen for Small Molecule Inhibitors of Shiga Toxin; cell reporter, cycloheximide protein synthesis inhibition counterscreen; max response, %; 12% of 300,000 active; in the data active = max response mostly above about 13%, no sharp cut-off; inactive = mostly below about 14%; note: read at 38.3 µM for the half of the compounds with a filed dose; 0% is about no effect
Active calls of the source: *; u = inconclusive; x = no result given. Unless noted, calls come from the whole dose curve; as a rule, active = well fitted inhibition curve with a large enough effect; inconclusive = small, poorly fitted or top-dose-only effect, or another doubt; inactive = no such curve, though single readings can be large or run the other way.

SMILES | SARS PLP yeast | Pf growth 48h | NS1 function inh | Shiga toxin inh | Pf growth 96h | Cycloheximide cs
CC1CCC(NC(=O)CCn2ccc3cc(S(=O)(=O)N4CCCC4)ccc32)CC1 (stereo not given) | 6.8% | u | 0.4% | 15.0 | u | 5.6
CCOC(=O)c1ccc(NS(=O)(=O)c2cn(C)cn2)cc1 | -1.2% | 29.8% | -8.8% | -10.4 | -5.8% | -2.8
CC(C)(C)c1ccc(C(=O)N2CCN(Cc3ccccc3)CC2)cc1 | 10.5% | u | 27.4% | 5.2 | -9.6% | 3.4
Cc1cc(C(=O)NCCc2ccc(Cl)cc2)no1 | -0.3% | 6.57µM* | -1.8% | 24.2 | -18.7% | 13.3
COc1ccc(Nc2ccnc(Nc3ccc(OC)cc3)n2)cc1 | -2.8% | u | 5.8% | 72.0* | u | 36.5*
CC1CC(C)CN(C(=O)c2ccc3ccccc3c2)C1 (stereo not given) | -4.8% | 0.828µM* | x | x | u | x
Cc1ccc(CN2C(=O)C(Cc3ccccc3)Nc3ncnc(N4CCN(c5ccccc5)CC4)c32)cc1 (stereo not given) | -24.7% | 1.85µM* | x | x | 4.65µM* | x
OC[C@H]1OC(O)[C@H](O)[C@@H](O)[C@@H]1O (stereo not given in full) | x | x | x | -8.9 | x | -4.1
CC1=C(C(=O)Nc2ccccc2Cl)C(c2ccc(N(C)C)cc2)NC(=O)N1 (stereo not given) | 2.5% | u | 13.0% | -10.9 | 97.5% | -0.8
Cc1cc(C(=O)Cn2cnc3cc(F)ccc3c2=O)c(C)n1C1CC1 | 12.8% | x | x | x | x | x
CCOC(=O)C1(Cc2cccc(Cl)c2)CCCN(C(=O)c2cc(C)[nH]n2)C1 (stereo not given) | 11.4% | u | 15.8% | -11.8 | -6.3% | -2.8
C[C@H]1CCCC(=O)CCCCCc2cc(O)cc(O)c2C(=O)O1 | -3.5% | 4.15µM* | 1.2% | -3.8 | 9.28µM* | -4.1
O=C(N/N=C/c1ccncc1)c1ccccc1 | 0.8% | 21.6% | -0.7% | 55.3* | 52.4% | 21.0*
Cc1ccc(C(C(=O)NC2CCCCC2)N(C(=O)Cc2c[nH]c3ccccc23)c2ccccc2)o1 (stereo not given) | -0.1% | 9.28µM* | 6.7% | -1.2 | u | -1.8
Cc1[nH]n(-c2cccc(Cl)c2)c(=O)c1-c1ccccc1 | -2.0% | x | -81.0% | -7.9 | 5.86µM* | -3.3
Cn1c(NCc2c[nH]c3ccccc23)nc2ccccc21 | 24.5% | 63.4% | 3.2% | 70.2 | 8.2% | 15.1*
CC(C)[C@H](NC(=O)[C@@H]1CSC2c3ccccc3C(=O)N21)C(=O)N1CCCCC1 (stereo not given in full) | -3.9% | u | 24.9% | -3.7 | u | 2.3
COc1cc2c(cc1OC)CN(Cc1cc(=O)oc3c(C)c(C)ccc13)CC2 | 6.8% | -27.3% | 6.4% | 16.1 | 13.1µM* | 2.1
O=C(c1cnccn1)N(Cc1cccs1)C1(C(=O)NC2CCCCC2)CCCCC1 | 1.5% | u | -1.1% | -11.4 | 21.6% | -2.4
CC1=NN(C(N)=S)C(=O)C1N=Nc1cccc(C)c1 (stereo not given) | 1.1% | 11.7µM* | -55.1% | 23.8 | u | 21.6*
CC(C)(C)C(=O)CN1C(=O)NC2(CCc3ccccc32)C1=O (stereo not given) | -0.1% | 11.6% | 1.1% | 18.4 | 1.9% | -2.4
Cc1ccc(S(=O)(=O)c2cn(C)c3cc(N4CCN(C)CC4)c(F)cc3c2=O)cc1 | 2.8% | -17.1% | -3.1% | -17.2 | u | -1.8
COc1cccc(C2SCC(=O)N2c2ccc(Br)cc2)c1OC (stereo not given) | 17.1% | -19.5% | -6.1% | -3.0 | 0.0% | -2.9
O=C(O)/C=C/C(=O)NNC(=O)c1ccc(Br)cc1 | 1.7% | 11.6% | -0.4% | 11.5 | -12.3% | 9.2
COc1ccc(CCNc2ccc(C(CC(N)=O)NC(=O)c3cc(OC)ccc3OC)cc2[N+](=O)[O-])cc1 (stereo not given) | 1.8% | u | 29.5% | -7.2 | u | 0.4
SMILES | SARS PLP yeast | Pf growth 48h | NS1 function inh | Shiga toxin inh | Pf growth 96h | Cycloheximide cs
COc1ccccc1C(=O)N/N=C(\C)CC(=O)Nc1ccccn1 | -2.0% | 21.7% | -9.7% | 68.5* | u | 26.1*
Cn1c(C(=O)N2CCN(c3ncccn3)CC2)cc2c(=O)n(C)c3ccccc3c21 | 7.7% | x | -23.4% | -5.4 | 10.4µM* | -1.9
COc1cc(NC(=O)c2cc(CC(C)C)on2)c(OC)cc1Cl | -8.5% | u | -40.3% | 8.7 | 40.4% | -2.2
O=C(c1cn(-c2ccccc2)nc1-c1ccccc1)N1CCN(c2ccccn2)CC1 | -0.3% | u | -19.1% | 29.1 | -18.8% | 23.0*
CC(=O)c1sc(-c2ccccc2)cc1N | -2.3% | 62.2% | -4.3% | 35.2 | 92.8% | 14.1
O=C(O)c1ccc(/C=N/Nc2ccc(Cl)nn2)cc1 | 1.7% | 38.1% | 7.1% | 3.8 | 9.2% | 1.1
Cc1ccc(NC(=O)Nc2ccccc2C(N)=O)cc1 | 0.4% | 49.8% | -2.8% | 62.9* | 36.6% | 28.6*
CNc1oc(-c2ccc(Cl)cc2)nc1P(=O)(c1ccccc1)c1ccccc1 | -24.2% | u | 8.7% | 27.6 | 14.7µM* | 8.2
Cc1cc(C)n2nc(SCC(=O)NC(=O)c3ccccc3Cl)nc2n1 | 1.9% | 4.1% | x | x | 24.1% | x
COc1ccc(NC(=O)CSc2nnnn2C2CC3C=CC2C3)cc1 (stereo not given) | -2.4% | u | -1.7% | 31.3 | u | 19.7*
COc1ccccc1NC(=O)COc1ccccc1C(=O)c1cnn(-c2ccccc2)c1 | 8.4% | 89.7% | 6.9% | 24.5 | u | 46.6*
COc1ccccc1N1CCN(C(=O)CCc2nnc3ccc(N4CCOCC4)nn23)CC1 | -0.3% | 2.4% | 10.2% | -2.5 | u | 1.5
COC(=O)Cn1cnc2c(nnn2-c2cccc(OC)c2)c1=O | -0.2% | 24.6% | -1.6% | 2.4 | 26.3% | 1.1
C/C(=N\Nc1ccc2nncn2n1)c1ccc(Cl)s1 | -1.2% | -0.9% | -3.0% | -4.8 | 0.0% | -0.8
C[C@@]12CCc3occc3[C@H]1CC[C@]13CC(=O)[C@@H](CC[C@H]12)C3 | x | x | x | 11.4 | x | -7.2
Cc1ccc2c(c1)-c1ncc(C(=O)c3cc(Br)ccc3O)cc1CO2 | -1.9% | 1.65µM* | -0.1% | 1.2 | u | -4.0
CCCCNC(=O)COc1ccccc1[N+](=O)[O-] | 3.2% | 60.7% | -13.1% | 76.9* | 59.5% | 24.7*
COc1ccc(Nc2ncnc3ccccc23)c(OC)c1 | 2.0% | 63.8% | -3.9% | 13.3 | -14.9% | 8.2
O=C(N/N=C/c1ccccc1Cl)c1nc2ccc([N+](=O)[O-])cc2c(=O)[nH]1 | -1.5% | -7.8% | 3.2% | -15.4 | 10.7% | 1.1
N#CCSc1nnc(-c2ccccc2O)n1CCc1ccccc1 | -0.4% | -10.4% | -2.2% | -14.8 | 20.3% | 6.4
